Data on 51 molecules can be found in PubChem BioAssay AID1051 (The Scripps Research Institute Molecular Screening Center, 2008).

Screen size: about 99,000 compounds; about 340 (0.34%) were called active. The full list was thinned out, with actives kept by preference. Values without a mark were called inactive. Rule as the data show it: active = TR-FRET ratio above about 2300; inactive = the rest.

The nature of the experiment: signal artefacts in PPARgamma/SRC-1 readout – biochemical, TR-FRET emission ratio, artefact control for PPARgamma SRC-1 recruitment agonists, primary screen (AID 1051). The note with it: TR-FRET detection artefact counter-screen, at 8 µM, hits give high values.
Consider `O=C(O)Cc1ccc(-c2ccccc2)cc1`, for which the TR-FRET ratio was 1790. With `O=C(N/N=C/c1ccc([N+](=O)[O-])o1)c1cccc(S(=O)(=O)N2CCOCC2)c1` the figure was 2000. On to `Cc1ccc(S(=O)(=O)NCCC(=O)Nc2ccc(C)c(Cl)c2)cc1C`, for which the TR-FRET ratio is 1870. In the case of `O=C(NCc1ccccn1)c1cc(Br)ccc1Cl`, the TR-FRET ratio is 1780. With `C/C(N)=C(/C#N)C(=O)COC(=O)C1CCN(C(=O)c2ccc(Cl)cc2)CC1` the figure was 1880.

For `Cc1nc2ccccc2n1CC(=O)N/N=C/c1cccnc1`, the TR-FRET ratio is 1750. Under `Cc1ccc(C(=O)NC(=S)Nc2ccccc2C)cc1` stands 1630. Take `CCOC(=O)c1sc(-c2cccc([N+](=O)[O-])c2)cc1N`: the TR-FRET ratio is 1540.

As for `O=C(/C=C\c1ccc2c(c1)OCO2)NC1(C(=O)Nc2ccc3c(c2)OCCO3)CCCCC1`, the TR-FRET ratio was 1600.

Consider `CC1CC(C)(C)NC(=S)N1CCC(=O)N1CCN(Cc2ccccc2)CC1` (stereo unspecified), for which the TR-FRET ratio is 1810. With `CCOc1ccc(CCNC(=O)CSc2cc(=O)n(C)c3ccc(Cl)cc23)cc1OCC` the figure was 2230. With `CCC(CC)C(=O)N1CCN(c2cccc(C)c2C)CC1`, the TR-FRET ratio was 1600. Under `O=C(O)Cc1sc(-c2ccccc2)nc1-c1cccs1` stands 2910 (active). With `COC(=O)C(C)N=Cc1ccccc1` (stereo unspecified) the figure was 1960; with `NC(=O)COC(=O)c1cc(S(=O)(=O)N2CCN(c3ccccc3)CC2)ccc1Cl`, 1880. With `O=[N+]([O-])c1cc(S(=O)(=O)N2CCCC2)ccc1NN=C1CCCC1` the figure was 1910; with `Cn1cnnc1SCc1nnc(-c2ccccc2Br)o1`, 1590; with `Cc1ccccc1-c1n[nH]c(=S)n1C`, 1660. For the molecule `CCN(CC)C(=O)Cn1cc(S(=O)(=O)CC(=O)NCc2ccc3c(c2)OCO3)c2ccccc21`, the TR-FRET ratio is 1870. On to `COc1cc(C(=O)OCc2ccc([N+](=O)[O-])cc2)cc(OC)c1OC`, for which the TR-FRET ratio was 1470. On to `N#Cc1c(NC(=O)C2CC(Cl)=CCC2C(=O)O)sc2c1CCCCC2` (stereo unspecified), for which the TR-FRET ratio was 1990. Under `CS/C(=C\[N+](=O)[O-])Nc1ccc(C)cc1` stands 1980; under `O=C(CC1C(=O)NCCN1Cc1ccc(-c2ccccc2)cc1)NCC1CCOCC1` (stereo unspecified), 1730; under `CC(CC(=O)O)CC(=O)NNC(=O)c1cccc(Br)c1` (stereo unspecified), 1850. On to `CC(C)C(c1nnnn1C(C)(C)C)N1CCN(Cc2cccnc2)CC1` (stereo unspecified), for which the TR-FRET ratio was 1760. Under `Cc1ccc(CN2CCN(/N=C/c3cccnc3)CC2)c(C)c1` stands 1720.

Turning to `O=C(CCC1CCCN(Cc2ccc(O)c(Cl)c2)C1)NCc1ccccc1F` (stereo unspecified), the TR-FRET ratio was 1790.

`CSc1nc2c(c(=O)[nH]1)C(c1cccc(Cl)c1Cl)CC(=O)N2` (stereo unspecified): the TR-FRET ratio is 1770. `Cc1ccc(-c2cc(C(=O)NCc3cn(C)nc3C)c3cc(Br)ccc3n2)cc1`: the TR-FRET ratio is 2880 (active). Regarding `CC1CCCN(S(=O)(=O)c2ccc(N(C(=O)c3cnccn3)C(C(=O)NC3CCCCC3)c3cccs3)cc2)C1` (stereo unspecified), the TR-FRET ratio was 1760. With `Cc1nc(N2CCN(c3ccccn3)CC2)c2c(C)c(C(=O)Nc3ccc(F)cc3)sc2n1` the figure was 1920.

Consider `O=C(OCC(=O)N1CCOCC1)c1ccc(N2CCOCC2)c([N+](=O)[O-])c1`, for which the TR-FRET ratio was 2030. With `C/C(N)=C(/C#N)C(=O)COC(=O)c1cc(-c2ccccc2)nc2ccc(Br)cc12` the figure was 1910. Turning to `COc1ccc(S(=O)(=O)N2CCCCCC2)cc1C(=O)OCC(=O)Nc1cc(C)on1`, the TR-FRET ratio is 2360 (active). With `Cc1ccc(-c2cn3cc([N+](=O)[O-])ccc3n2)cc1` the figure was 1970; with `Cc1ccc(C(=O)NCC(=O)O)cc1S(=O)(=O)N1CCCCC1`, 1790.

With `CCC(=O)N(Cc1cc2ccccc2[nH]c1=O)c1ccc(OC)cc1`, the TR-FRET ratio was 1990. On to `COCCNC(=O)C(OC(=O)c1cccs1)c1ccc(F)cc1` (stereo unspecified), for which the TR-FRET ratio is 1860. Under `CCCCOc1ccc(C(=O)NCC(=O)OCC(=O)N2CCN(S(=O)(=O)c3ccc(C)cc3C)CC2)cc1` stands 1610; under `O=C(NNS(=O)(=O)c1ccc(F)cc1)c1cnccn1`, 1930; under `CCc1cccc(C)c1NC(=O)COC(=O)Cc1ccsc1`, 1600. Under `O=C(Nc1nnc(-c2ccco2)o1)c1ccc(S(=O)(=O)N2CCOCC2)cc1` stands 1880; under `CC(C)CNC(=O)C(=O)Nc1ccc(N(C)C)cc1`, 1880. Under `CCOc1ccc(/C=N/NC(=O)C(C)Sc2ccccn2)cc1OCC` (stereo unspecified) stands 1650. As to `Cc1cc(C)cc(NC(=S)NCCCN2CCOCC2)c1`, the TR-FRET ratio is 1640. Under `COc1ccc(OCCCC(=O)Nc2nnc(C3CCCO3)s2)cc1` (stereo unspecified) stands 1980.

With `Cc1ccc(NC(=S)N(CCN2CCCCC2)Cc2ccco2)cc1C`, the TR-FRET ratio is 1560. As to `C/C(=N/O)c1ccc(N2C(=O)C3C4C=CC(C3C2=O)C2C3C(=O)N(c5ccc(/C(C)=N/O)cc5)C(=O)C3C42)cc1` (stereo unspecified), the TR-FRET ratio was 1760. With `CC(=O)c1cccc(CN2CCC(CO)(Cc3ccccc3)CC2)c1` the figure was 1590; with `O=C(CCc1ccc(S(=O)(=O)N2CCOCC2)cc1)NN=C1CCCCCCC1`, 1980. With `S=C(Cc1ccc(Cl)cc1)N1CCOCC1` the figure was 2050.
